Among all 310,000 compounds or so, about 14,000 (4.5%) showed an effect of 50% or more. The effect is printed as a negative number. Shown is part of a subset that was picked to be rich in strong results.
Target: human ether-à-go-go-related gene (hERG) potassium channel (human, UniProt Q12809)
Assay: primary screen, population patch clamp on CHO cells stably expressing hERG; higher = less effect of the substance
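Also: peak tail current of the secondary pulse compared with the same well before compound.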

human ether-à-go-go-related gene (hERG) potassium channel, sequence (Q12809 whole entry, looked up): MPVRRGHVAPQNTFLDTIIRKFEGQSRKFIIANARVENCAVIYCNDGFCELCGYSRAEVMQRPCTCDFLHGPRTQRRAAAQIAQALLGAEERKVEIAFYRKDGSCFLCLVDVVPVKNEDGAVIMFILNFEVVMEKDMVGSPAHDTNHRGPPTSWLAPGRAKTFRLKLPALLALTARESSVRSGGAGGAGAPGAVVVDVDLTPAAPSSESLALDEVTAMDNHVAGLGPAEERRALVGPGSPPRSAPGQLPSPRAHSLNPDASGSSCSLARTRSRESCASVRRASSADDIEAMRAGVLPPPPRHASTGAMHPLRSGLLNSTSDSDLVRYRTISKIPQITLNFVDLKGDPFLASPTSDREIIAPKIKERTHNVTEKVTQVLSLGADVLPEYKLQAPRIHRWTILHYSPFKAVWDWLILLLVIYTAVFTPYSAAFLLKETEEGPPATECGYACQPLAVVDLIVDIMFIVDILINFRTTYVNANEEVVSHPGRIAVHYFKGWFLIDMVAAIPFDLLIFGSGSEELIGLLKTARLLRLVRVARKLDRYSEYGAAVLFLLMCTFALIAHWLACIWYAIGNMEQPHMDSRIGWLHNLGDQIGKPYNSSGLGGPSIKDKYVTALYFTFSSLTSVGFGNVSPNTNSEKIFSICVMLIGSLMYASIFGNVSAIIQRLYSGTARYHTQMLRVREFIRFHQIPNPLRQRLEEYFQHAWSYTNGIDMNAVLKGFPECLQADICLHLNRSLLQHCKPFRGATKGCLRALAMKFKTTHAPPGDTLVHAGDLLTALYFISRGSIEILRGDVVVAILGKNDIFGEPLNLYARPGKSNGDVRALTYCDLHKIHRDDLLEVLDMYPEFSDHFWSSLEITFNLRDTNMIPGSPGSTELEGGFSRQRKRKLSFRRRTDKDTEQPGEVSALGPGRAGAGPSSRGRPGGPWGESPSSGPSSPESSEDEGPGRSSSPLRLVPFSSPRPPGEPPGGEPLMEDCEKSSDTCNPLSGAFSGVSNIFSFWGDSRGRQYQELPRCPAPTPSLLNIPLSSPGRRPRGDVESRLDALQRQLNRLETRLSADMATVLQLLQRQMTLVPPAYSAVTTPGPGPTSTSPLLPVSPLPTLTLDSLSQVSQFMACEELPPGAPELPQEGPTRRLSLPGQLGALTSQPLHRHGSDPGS

| Compound | hERG current change (%, negative = inhibition) at 10uM [%] |
| --- | --- |
| CC1CCCC(NC(=O)CCC(=O)c2ccc(F)cc2)C1C (centres unmarked) | 8.27 |
| COC(=O)c1ccccc1NC(=O)CN1CCC(C)CC1 | 9.3 |
| O=C(c1ccc(S(=O)(=O)N2CCCCCC2)cc1)N1CCN(Cc2ccccc2)CC1 | -19.5 |
| COc1ccc(N2CCN(C3CCCN(Cc4ccc(F)cc4Cl)C3)CC2)cc1 (centres unmarked) | -35.2 |
| Cc1c(NC(=O)COC(=O)CSc2ccc(C(N)=O)cc2[N+](=O)[O-])c(=O)n(-c2ccccc2)n1C | 23.1 |
| CCn1c(SCC(=O)NC2CC2)nnc1-c1ccc(OC)cc1 | 17.4 |
| CCc1ccc(OCC(=O)N2CCN(Cc3ccc4c(c3)OCO4)CC2)cc1 | -15.9 |
| CCc1nc(NCCCN2CCOCC2)c2oc3ccccc3c2n1 | -26.6 |
| Cl.Clc1ccccc1CSc1nnc([C@@H]2CCCN2)o1 | 15.1 |
| COc1ccc(S(=O)(=O)N2CCOC2CNC(=O)C(=O)NCc2ccc3c(c2)OCO3)cc1 (centres unmarked) | -25.6 |
| O=C(c1ccco1)N1CCN(C(=O)c2cc3c(s2)-c2ccccc2OC3)CC1 | -63.9 |
| OC1(c2cccc(C(F)(F)F)c2)CCN(Cc2nnnn2Cc2ccccc2)CC1 | 10.4 |
| COc1cccc(OCC(O)CN2CCN(CCO)CC2)c1.Cl (centres unmarked) | 15.7 |
| Cc1ccn2c(CNC(C)c3cn(C)nc3C)c(C(=O)N3CCCCCC3)nc2c1 (centres unmarked) | 0.193 |
| O=[N+]([O-])c1ccc(N2CCN(CCO)CC2)c2ncccc12 | -45.4 |
| COc1ccc(C(=O)Nc2ccc(Cl)cc2C(=O)NCCN2CCOCC2)cc1 | -12.3 |
| Cc1cc(F)ccc1N1CCC(N2CCN(CCC(C)C)C(CCO)C2)CC1 (centres unmarked) | -63.5 |
| O=C(NCc1ccccn1)c1ccccc1OCc1ccc(Cl)cc1Cl | -1.04 |
| C=CCn1c(=N)c(C(=O)NCCCOC)cc2c(=O)n3cccc(C)c3nc21 | -73.5 |
| Cn1c(=O)c2c(nc3n2CCCN3CCc2ccccc2)n(C)c1=O | -1.45 |
| COC(=O)C(=NNc1c(C)n(C)n(-c2ccccc2)c1=O)C(=O)OC | 9.93 |
| Cc1nn(Cc2ccccc2Cl)c2sc(C(=O)NCCCn3ccnc3)cc12 | -82.6 |

| Compound | hERG current change (%, negative = inhibition) at 10uM [%] |
| --- | --- |
| Cc1cc(Cl)c(C)c(S(=O)(=O)N2CCN(CC(=O)N3CCOCC3)CC2)c1Cl | -64.8 |
| NC(=O)c1ccc(NC(=O)CSc2nc3ccccc3c(=O)n2CCCN2CCOCC2)cc1 | -5.06 |
| O=C(NCc1ccccc1)N1CCn2c(nc3ccccc32)C1 | 2.53 |
| Clc1ccc(SCc2nc3ccccc3[nH]2)cc1 | -11.2 |
| N/C(=N\OC(=O)CC1CCCCC1)c1cccc([N+](=O)[O-])c1 | -6.21 |
| CCCCC[C@H](O)/C=C/[C@@H]1[C@@H](C/C=C\CCCC(=O)O)[C@@H](O)C[C@H]1O.NC(CO)(CO)CO | 9.22 |
| CCN(CC)CCN(Cc1cc2ccc(C)cc2[nH]c1=O)C(=O)NC1CCCCC1 | -73.1 |
| CCN(Cc1ccc(C#CCCO)cc1)CC1CCCN(CCc2cccc(F)c2)C1 (centres unmarked) | -65.2 |
| O/N=C/c1ccc(OCc2ccccc2F)c(Cl)c1 | 2.95 |
| CCOC(=O)c1c(NC(=O)C(C)NCc2ccco2)sc2c1CCC(C)C2.O=C(O)C(=O)O (centres unmarked) | -4.23 |
| COc1cccc(-n2nnnc2SCC(=O)NCCc2ccccc2)c1 | -20.8 |
| CCCCn1c2c(c(=O)n(C)c1=O)C(c1ccc(OC)cc1)N1CCCCCC1=N2 (centres unmarked) | -21.9 |
| Cl.O=C(CN1CCN(C2CCCCC2)CC1)Nc1cccc2ccccc12 | -31.2 |
| COc1ccccc1N1CCN(C(=O)Cn2ncc3c([nH]c4ccccc43)c2=O)CC1 | 4.74 |
| Cc1ccc(C(=O)N/C(=C\c2ccccc2F)c2nc(=S)[nH][nH]2)cc1 | 14.4 |
| Cl.c1ccc2c(c1)oc1c(Nc3ccc(CN4CCOCC4)cc3)ncnc12 | -62 |
| O=C(Nc1ccccc1C(=O)NCc1cccnc1)c1cccc([N+](=O)[O-])c1 | -1.36 |
| O=c1oc2cc(S(=O)(=O)NCCCO)ccc2c2ccc(S(=O)(=O)NCCCO)cc12 | 16.1 |
| Cc1ccc(Cl)c(OCC(=O)Nc2cc(S(=O)(=O)N3CCOCC3)ccc2N2CCCC2)c1 | -15.4 |
| COc1cccc(-c2nc(CS(=O)(=O)CC(=O)N3CCN(C)CC3)c(C)o2)c1 | 8.02 |
| O=C(NNC(=O)c1ccccn1)c1cccc([N+](=O)[O-])c1 | 8.7 |
| O=C(O)C1C2C=CC(C2)C1C(=O)N1CCN(C/C=C/c2ccccc2)CC1 (centres unmarked) | 17.1 |

| Compound | hERG current change (%, negative = inhibition) at 10uM [%] |
| --- | --- |
| COc1ccc(NC(=O)CN2CCCN(S(=O)(=O)c3ccc(F)cc3)CC2)cc1 | -36.5 |
| Cc1ccc(S(=O)(=O)Nc2nc(CN3CCOCC3)nc3sc(C)c(C)c23)cc1 | -43 |
| Cc1cc(C)cc(C(=O)NC(CC(N)=O)c2ccc(NC3CCCCCCC3)c([N+](=O)[O-])c2)c1 (centres unmarked) | 1.06 |
| CN(C)Cc1nc2ccccc2c(=O)n1Cc1nc(-c2cc3ccccc3o2)cs1 | 9.3 |
| Cc1cc(NC(=O)CCC(=O)N(c2ccccc2)C(C(=O)NC2CCCC2)c2ccncc2)no1 (centres unmarked) | 2.53 |
| O=C(NC1CCSc2ccccc21)c1ccc(Cl)c(S(=O)(=O)N2CCOCC2)c1 (centres unmarked) | 7.48 |
| COC(=O)Cc1[nH]nc2c1C(c1c[nH]c3ccccc13)C(C#N)=C(N)O2 (centres unmarked) | 17.8 |
| Cc1nc2nc(-c3ccccc3)cc(=O)n2[nH]1 | 11.8 |
| COC(=O)c1ccc(CNC(=O)c2ccc3c(c2)S(=O)(=O)N=C2CCCCCN23)cc1 | -10.5 |
| Br.COC(=O)c1ccc(OCCN2C3=NCCN3c3ccccc32)cc1 | -68.7 |
| CCCOc1ccc(N2C(=O)CC(NCCNc3ccc([N+](=O)[O-])cn3)C2=O)cc1 (centres unmarked) | -72.5 |
| O=c1cc(CN2CCN(C/C=C/c3ccccc3)CC2)c2cc(O)ccc2o1 | -77.5 |
| Cc1ccc(C(=O)NC(=S)Nc2ccccc2C(F)(F)F)cc1 | 16.3 |
| O=C(CSc1nnc(CNc2ccc(F)cc2)o1)N1c2ccccc2Sc2ccccc21 | 11 |
| Cc1ccc2c(c1)N(CC(=O)N1CCOCC1)C(=O)CO2 | 4.9 |
| COc1cccc(CNC(C)(C)CO)c1OCc1ccc(Cl)cc1.Cl | -56.6 |
| Cl.Oc1ccc(Nc2nc(N3CCCC3)c3ccccc3n2)cc1 | -70.2 |
| O=C1Nc2ccccc2/C1=C/c1cnc(-c2ccccc2)[nH]1 | 26.2 |
| COCCn1c(SCC(=O)Nc2ccc(Cl)cn2)nnc1-c1ccncc1 | -54.2 |
| COc1ccccc1CN1CC(C(=O)N2CCN(c3ccc(F)cc3)CC2)CC1=O (centres unmarked) | -43 |
| COc1ccc(NS(=O)(=O)c2ccc(Oc3ncccn3)cc2)cc1 | 3.85 |
| CCOC(=O)N1CCN(C(=O)c2ccc3nc4ccc(Cl)cc4c(=O)n3c2)CC1 | -45.9 |

| Compound | hERG current change (%, negative = inhibition) at 10uM [%] |
| --- | --- |
| COc1ccc(OC)c(S(=O)(=O)n2ccnc2C)c1 | 0.0552 |
| CC(C)n1cnnc1SCC(=O)Nc1cccc(S(=O)(=O)N(C)c2ccccc2)c1 | -12.4 |
| COc1ccc(C(=O)NCC(=O)N/N=C/C=C/c2ccccc2)cc1OC | -93.6 |
| CC(=O)c1c(O)cc(=O)oc1-c1ccc(C)cc1 | 16.7 |
| Cc1ccccc1Nc1c([N+](=O)[O-])ccc2c1=NC1(CCCCC1)N=2 | -16.6 |
| O=C(C1CCCN(S(=O)(=O)c2ccccc2)C1)N1CCN(c2ccccc2)CC1 (centres unmarked) | -54.8 |
| O=C(CN1CCN(Cc2ccccc2)CC1)N1CCCc2c1c(=O)oc1ccc(O)cc21 | -14 |
| Cc1ccc(C(c2nnnn2CS(=O)(=O)c2ccc(C)cc2)N2CCC(C(N)=O)CC2)cc1 (centres unmarked) | -55.1 |
| COc1ccc(OCCCC(=O)NNC(=O)CCN2CCN(c3ccccc3)CC2)cc1 | 7.89 |
| CCCCCN(C(=O)CCC(=O)OC(C)C(=O)NCc1ccccc1)c1c(N)n(CCCC)c(=O)[nH]c1=O (centres unmarked) | -14.5 |
| CCCC(=O)N1CCN(c2nnc(-c3ccc(C)cc3)c3ccccc23)CC1 | -81.1 |
| CC(C)=CCc1c(-c2ccc(O)cc2O)oc2c3c(cc(O)c2c1=O)OC(C)(C)C=C3 | 17.6 |
| Cn1c(SCc2c(Cl)cccc2Cl)nnc1-c1ccc2nonc2c1 | -55.1 |
| O=C(NCCC1=CCCCC1)c1ccc(Br)o1 | -4.78 |
| O=C1OC(c2ccc([N+](=O)[O-])cc2)=N/C1=C/N1CC2CC(C1)c1cccc(=O)n1C2 (centres unmarked) | -55.1 |
| COc1ccccc1N(CC(O)CN1CCCCC1)S(=O)(=O)c1ccc(C)cc1 (centres unmarked) | -29.7 |
| COc1ccc(CCNC2CC(=O)N(CCc3ccccc3)C2=O)cc1OC (centres unmarked) | 0.286 |
| CCCCC[C@H]1CN(C2CCCCC2)C(=O)[C@@H]1CC(=O)NCc1ccccc1 | -67.7 |
| COc1ccc(-c2csc(NC(=O)c3ccc(OCC(=O)N4CCOCC4)c(OC)c3)n2)cc1 | -48 |
| Cc1ccccc1N1C(=O)C(Oc2ccc(Cl)cc2)C1CNCCCOC(C)C (centres unmarked) | -53.4 |

From article PMC4336329 (PLoS ONE, 2015)
